# Bioassay records: PubChem BioAssay, several laboratories
# esBAF inh: SWI/SNF esBAF complex inhibition; mouse ES cells, Bmi1-luciferase knock-in reporter, 24 h; 100% = twice the neutral-well signal; reporter increase, % at 12.5 µM; actives 2% (n = 350,000); in the data active = activation above about 40%; inconclusive = no clear call, values can overlap the other calls;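 also: 0% = median of the plate's neutral control wells and 100% = double that signal; a rise in the Bmi1 reporter signal indicates esBAF inhibition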
# MITF TRPM1 HTS: MITF TRPM1 promoter activation in melanoma cells; activation, % at 12.5 µM; SK-MEL-5 TRPM1-promoter luciferase, 24 h; % of positive control, neutral wells = 0; actives 0.75% (n = 300,000);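 active = mean activation of at least 80% with every replicate also reaching 80%; inconclusive = mean reaches 80% but some replicate falls short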;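 also: 0% = neutral control wells and 100% = parthenolide positive control wells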
# SMARCA2 act: increases SMARCA2 function in MMTV reporter cells; MG213 cells, MMTV-luciferase reporter, dexamethasone, overnight; actives 1% (n = 370,000); activation, % at 9.1 µM; in the data active = activation above about 7.8%;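 also: 0% = vehicle wells and 100% = reference activator wells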
# Wnt act: Wnt/beta-catenin pathway activation; activation, % at 9.35 µM; Wnt/beta-catenin reporter cell assay, activator, plate reader; actives 1.2% (n = 300,000); in the data active = activation above about 30%, passing the limit was not always enough; inconclusive = no clear call, values can overlap the other calls;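 also: 0% = neutral control wells and 100% = positive control wells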
# HSF1 inhib: HSF1 inhibition; AID 2098; NIH3T3-HGL HSE-luciferase, MG132-induced, luminescence 8 h; stronger effect = lower value; activity change, negative = inhibition, % at 7.5 µM (by protocol); actives 0.77% (n = 300,000);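 active = more than half of replicate wells show activity change below -50%, luminescence cut by over half; inconclusive = some wells, but at most half, below -50%; inactive = no replicate well below -50%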;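 also: luciferase reports HSF-1 transcriptional activity via heat shock element; 0% = median of DMSO wells and -100% = zero luminescence signal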
# HSF1 activator: increases HSF-1 driven luciferase reporter signal. NIH3T3-HGL HSF-1 luciferase reporter, MG132, 8 h; 100% = twice DMSO control signal. activation, % at 9 µM. actives 1.7% (n = 300,000). AID 504408;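 active = mean replicate activation of at least 50% with a set share of replicates each reaching 50%; inconclusive = only one of those two conditions met; inactive = mean below 50% and too few replicates reaching it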;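 also: 0% = median of the neutral control wells and 100% = twice that signal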
# The depositor's hits bear a star; ? = inconclusive; nt = not tested or not shown. Only some compounds are listed: those with a hit (about 4.3% of all), similar ones and a draw of the others.
SMILES,esBAF inh,MITF TRPM1 HTS,SMARCA2 act,Wnt act,HSF1 inhib,HSF1 activator
CCCS(=O)(=O)c1nnnn1-c1cccc(OC)c1,4,-71,nt,nt,-95*,-95
C[C@H]1CCCCO[C@H](CN(C)C(=O)Nc2ccc(C(F)(F)F)cc2)[C@@H](C)CN([C@@H](C)CO)C(=O)c2cc(NC(=O)C3CCCCC3)ccc2O1,2,nt,nt,nt,nt,nt
Cc1cccn2c(=O)c(/C=C(\C#N)C(=O)NC3CCS(=O)(=O)C3)c(Oc3ccccc3Cl)nc12 (centres undefined),-1,-45,-2,-3,11,31
C[C@H](CO)N1C[C@H](C)[C@@H](CN(C)S(=O)(=O)c2ccc(Cl)cc2)Oc2c(NC(=O)CCCCCC(=O)Nc3ccccc3N)cccc2C1=O,1,nt,nt,nt,nt,nt
Cc1ccc(C(=O)Nc2ccc3c(c2)CCC3)cc1S(=O)(=O)N1CCOCC1,62*,26,3,?,15,22
CCOc1ccc(CNC(=O)Nc2ccccc2)cc1,47*,65,3,11,2,16
CCS(=O)(=O)N1Cc2ccccc2CC1C(=O)N(C)CC(=O)Nc1cccc(F)c1 (centres undefined),47*,6,1,-1,-15,-15
Cc1ccccc1C(=O)Nc1ccc2c(c1)CCCN2C(=O)c1cccs1,6,-7,-4,-4,2,0
CSc1ccccc1NC(=O)Nc1ccc(Cl)cc1,50*,35,0,-5,26,48
CCN1CCN(c2cc3c(nn2)Oc2ccccc2N3C)CC1,nt,82*,5,nt,1,16
O=C1/C(=C/c2cccc([N+](=O)[O-])c2)Oc2cc(O)ccc21,-1,18,-1,-9,16,39
Cc1cc(O)c(NC(=O)c2ccc(Br)o2)cc1C,67*,54,5,?,3,-13
COc1ccccc1OCCNC(=O)c1ccc2c(c1)CCC2,49*,?,7,14,3,7
Clc1ccc(-c2nnc(N3CCCC3)nn2)cc1,-26,nt,4,35*,31,31
CC(C)c1ccc(/C=C2\C(=O)N(CCN3CCOCC3)C(=S)N2C)cc1,nt,6,-1,-2,24,66*
CC(CNC(=O)c1cc(COc2c(F)cccc2F)on1)c1ccccc1 (centres undefined),nt,8,-2,1,1,-6
O=[N+]([O-])c1ccc(/C=C/c2ccc3cccc(O)c3n2)cc1,28,18,5,30,2,-12
COc1ccc(C)cc1NC(=O)c1ccc2c(c1)OCO2,11,0,-1,nt,2,-12
Cc1ccc(S(=O)(=O)N(C)C)cc1NC(=S)N(C)C1CCN(C)CC1,-1,3,-3,0,6,55*
CN1CCCN(C(=O)CNC(=O)c2ccccc2F)CC1,0,19,7,1,nt,nt
CC(=O)Oc1ccc(OC(C)=O)c(SCCCCCCl)c1,nt,-3,7,-20,-96*,-96
CCCCCCN1CC(=O)N2[C@@H](Cc3c([nH]c4ccccc34)C2(C)C)C1=O,0,5,0,0,-51*,-58
Cc1cccc(N=[N+]([O-])c2cccc(C)n2)n1,57*,70,8,13,nt,nt
COc1cc(C2C(C#N)=C(N)N(N(C)C)C3=C2C(=O)CC(C)(C)C3)ccc1O (centres undefined),0,nt,-3,3,-76*,-80
Cc1cccc(-[n+]2c(C)cc(C)c3c(=O)[nH]c(=O)[nH]c32)c1,nt,1,0,-2,14,63*
SMILES,esBAF inh,MITF TRPM1 HTS,SMARCA2 act,Wnt act,HSF1 inhib,HSF1 activator
CCc1nc(N2CCN(S(=O)(=O)c3ccc(Br)cc3)CC2)c2c(C)c(C)sc2n1,0,10,3,nt,42,77*
COc1ccc(N2CCN(C(=O)c3cc4ccccc4o3)CC2)cc1,-4,2,-3,1,-8,2
Nc1nc(SCC(=O)Nc2ccccc2)[nH]c(=O)c1-c1ccccc1,17,4,6,-3,5,7
CCN1[C@@H]2Cn3c(ccc(-c4ccccc4)c3=O)[C@H]1[C@@H](C(=O)NC1CCC1)[C@@H]2CO,6,nt,nt,nt,nt,nt
O=C(O)c1ccccc1COc1ccccc1Cl,10,-3,2,3,-56*,-58
COc1ccc(C2=NN(C(=O)CSc3nccn3C)C(c3ccco3)C2)cc1 (centres undefined),14,4,0,4,nt,nt
O=C(CSc1ccc(-c2nc3ccccc3[nH]2)cn1)Nc1ccc(S(=O)(=O)N2CCCC2)cc1,nt,13,6,41*,9,11
CO[C@H]1CN(C)C(=O)c2ccc(NC(C)=O)cc2OC[C@@H](C)N(CCc2ccccc2)C[C@H]1C,1,nt,nt,nt,nt,nt
CCc1ccc2nc(/N=C(\N)NC(=O)c3ccccc3)nc(C)c2c1,44,nt,7.9*,8,18,-3
CCOc1c2ccc(C(=O)NCc3ccco3)cc2nn1CC,-6,7,4,-3,7,-4
CCNC(=O)[C@H]1[C@H](CO)[C@H]2Cn3c(ccc(-c4ccccc4F)c3=O)[C@@H]1N2CC1CC1,1,nt,nt,nt,nt,nt
Cc1c(Cc2ccccc2)c(=O)oc2cc(OC(=O)c3ccccc3)ccc12,-6,nt,1,-1,4,6
COc1ccc(NC(=O)Nc2ccc3c(c2)CC(=O)N([C@H](C)CO)C[C@H](C)[C@@H](CN(C)C(=O)Nc2ccc(F)cc2)O3)cc1,-1,nt,nt,nt,nt,nt
COC(=O)[C@H]1C[C@@]2(O)CN(S(=O)(=O)c3ccc(C)cc3)C[C@@]2(OC(=O)NCC2CCCCC2)C[C@H]1C(=O)OC,52*,nt,-5,-1,nt,nt
O=C(c1ccccc1)N1N=C(C(F)(F)F)CC1(O)c1ccccc1 (centres undefined),-3,-13,-2,-1,-1,2
CCC(=O)Nc1cccc(C(=O)/C=C/c2ccc(F)cc2)c1,nt,-62,0,25,61,75*
COc1ccccc1NC(=O)c1ccc2c(=O)n3c(nc2c1)CCC3,6,18,-1,0,nt,nt
Cc1nnc(SCC(=O)Nc2ccccc2)c2ccccc12,69*,37,2,-14,33,52*
O=C(C[C@@H]1CC[C@@H]2[C@H](COC[C@H](O)CN2Cc2ccc3c(c2)OCO3)O1)N1CCCCC1,4,nt,nt,nt,nt,nt
N#Cc1ccccc1OCC(=O)Nc1cccc(S(=O)(=O)N2CCCC2)c1,8,13,1,1,nt,nt
CN(C)CCNC(=O)c1cccc(-c2cnc3c(NC=O)cc(-c4cc(F)c(F)c(F)c4)cn23)c1,3,nt,-1,-3,nt,nt
CC(=O)c1ccc(NC(=O)N2CCc3ccccc3C2)cc1,nt,78,2,16,8,-5
C[C@H](CO)N1C[C@H](C)[C@@H](CN(C)C(=O)NC2CCCCC2)OCCCC[C@H](C)Oc2ccc(NC(=O)Nc3ccccc3)cc2C1=O,15,nt,nt,nt,nt,nt
O=C(Nc1cc(F)ccc1F)N[C@@H]1CC[C@@H](CCn2cc(C3CCCCC3)nn2)O[C@@H]1CO,6,nt,nt,nt,nt,nt
COC(=O)C1=NNC2C(=O)N(c3ccc(C)cc3)C(=O)C12 (centres undefined),nt,2,1,1,-9,-3
